Like-named read-outs stand apart in the source and are kept apart here.
How the values were obtained:
GRK1 = settings: concentration: 1 μM, replicates: in singlicate; n = 1
GRK2 = test system: T1, GRK2; settings: concentration: 1 μM, replicates: in singlicate; n = 1
T1 construct: gene ADRBK1

GRK3 = test system: T2, GRK3; settings: concentration: 1 μM, replicates: in singlicate; n = 1
T2 construct: gene ADRBK2

GRK4 = settings: concentration: 1 μM, replicates: in singlicate; n = 1
GRK7 = settings: concentration: 1 μM, replicates: in singlicate; n = 1
GSK3A = settings: concentration: 1 μM, replicates: in singlicate; n = 1
GSK3B = settings: n = 1
HASPIN = test system: T3, HASPIN; settings: concentration: 1 μM, replicates: in singlicate; n = 1
T3 construct: gene GSG2

HCK = settings: concentration: 1 μM, replicates: in singlicate; n = 1
HIPK1 = settings: concentration: 1 μM, replicates: in singlicate; n = 1
[1] = concentration: 1 μM, replicates: in singlicate
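Also: KINOMEscan kinase panel screen.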

O=C(c1ccc(-c2cc(-c3c[nH]nc3-c3ccccn3)ccn2)cc1)N1CCCC1 [GW792479]
%Inh (GRK1): 21%
%Inh (GRK2): 0%
%Inh (GRK3): 0%
%Inh (GRK4): 0%
%Inh (GRK7): 0%
%Inh (GSK3A): 14%
%Inh (GSK3B; [1]): 0%
%Inh (HASPIN): 2%
%Inh (HCK): 12%
%Inh (HIPK1): 42%

COc1ccc(Nc2nccc(N3CCC(NC(=O)c4cccc(NC(C)=O)c4)C3)n2)cc1 (centres unmarked) [GSK1379732]
%Inh (GRK1): 0%
%Inh (GRK2): 2%
%Inh (GRK3): 49%
%Inh (GRK4): 0%
%Inh (GRK7): 0%
%Inh (GSK3A): 4%
%Inh (GSK3B; [1]): 0%
%Inh (HASPIN): 46%
%Inh (HCK): 0%
%Inh (HIPK1): 0%

CS(=O)(=O)CCNCc1ccc(-c2ccc3ncnc(Nc4ccc(OCc5ccccc5)c(Cl)c4)c3c2)o1.Cl [GW574783]
%Inh (GRK1): 2%
%Inh (GRK2): 1%
%Inh (GRK3): 20%
%Inh (GRK4): 0%
%Inh (GRK7): 0%
%Inh (GSK3A): 8%
%Inh (GSK3B; [1]): 1%
%Inh (HASPIN): 30%
%Inh (HCK): 18%
%Inh (HIPK1): 0%

CSc1ccc(NC2=C(c3ccccc3Cl)C(=O)NC2=O)cc1 [SB-342411]
%Inh (GRK1): 0%
%Inh (GRK2): 0%
%Inh (GRK3): 0%
%Inh (GRK4): 3%
%Inh (GRK7): 0%
%Inh (GSK3A): 81%
%Inh (GSK3B; 1 µM): 29%
%Inh (HASPIN): 0%
%Inh (HCK): 0%
%Inh (HIPK1): 8%

CCC(CC)(CC)n1cnc2c(N)ncnc21 [SKF-97620]
%Inh (GRK1): 40%
%Inh (GRK2): 16%
%Inh (GRK3): 0%
%Inh (GRK4): 8%
%Inh (GRK7): 14%
%Inh (GSK3A): 0%
%Inh (GSK3B; [1]): 35%
%Inh (HASPIN): 9%
%Inh (HCK): 9%
%Inh (HIPK1): 17%

Cl.c1ccc(Cn2ccc3cc(Nc4ncnc5ccccc45)ccc32)cc1 [GW275568]
%Inh (GRK1): 9%
%Inh (GRK2): 0%
%Inh (GRK3): 0%
%Inh (GRK4): 0%
%Inh (GRK7): 0%
%Inh (GSK3A): 11%
%Inh (GSK3B; [1]): 7%
%Inh (HASPIN): 1%
%Inh (HCK): 0%
%Inh (HIPK1): 3%

COc1cc2ncnc(Nc3ccc(OCc4ccccc4Br)c(Cl)c3)c2cc1OC.Cl [GI261590]
%Inh (GRK1): 0%
%Inh (GRK2): 0%
%Inh (GRK3): 41%
%Inh (GRK4): 0%
%Inh (GRK7): 0%
%Inh (GSK3A): 0%
%Inh (GSK3B; [1]): 10%
%Inh (HASPIN): 34%
%Inh (HCK): 25%
%Inh (HIPK1): 0%

COc1ccc(-c2oc3ncnc(N)c3c2-c2ccc(OC)cc2)cc1 [SB-589132]
%Inh (GRK1): 0%
%Inh (GRK2): 0%
%Inh (GRK3): 70%
%Inh (GRK4): 9%
%Inh (GRK7): 0%
%Inh (GSK3A): 15%
%Inh (GSK3B; [1]): 0%
%Inh (HASPIN): 64%
%Inh (HCK): 14%
%Inh (HIPK1): 0%

Cl.Cn1ccc(-c2cccc(Nc3ccnc4cc(-c5nccs5)ccc34)c2)n1 [GW525701]
%Inh (GRK1): 1%
%Inh (GRK2): 0%
%Inh (GRK3): 64%
%Inh (GRK4): 0%
%Inh (GRK7): 0%
%Inh (GSK3A): 0%
%Inh (GSK3B; [1]): 12%
%Inh (HASPIN): 8%
%Inh (HCK): 0%
%Inh (HIPK1): 0%

Fc1cccc(COc2ccc(Nc3ncnc4cc[nH]c34)cc2Cl)c1
%Inh (GRK1): 22%
%Inh (GRK2): 20%
%Inh (GRK3): 3%
%Inh (GRK4): 35%
%Inh (GRK7): 23%
%Inh (GSK3A): 12%
%Inh (GSK3B; [1]): 8%
%Inh (HASPIN): 0%
%Inh (HCK): 24%
%Inh (HIPK1): 27%

OCCOCCn1ccc2ncnc(Nc3ccc(Oc4cccc(Cl)c4)c(Cl)c3)c21
%Inh (GRK1): 9%
%Inh (GRK2): 0%
%Inh (GRK3): 0%
%Inh (GRK4): 0%
%Inh (GRK7): 0%
%Inh (GSK3A): 9%
%Inh (GSK3B; [1]): 0%
%Inh (HASPIN): 0%
%Inh (HCK): 9%
%Inh (HIPK1): 16%

Clc1cccc(-c2nc(Nc3ccncc3)c3ccccc3n2)c1 [GW873004]
%Inh (GRK1): 10%
%Inh (GRK2): 0%
%Inh (GRK3): 0%
%Inh (GRK4): 0%
%Inh (GRK7): 0%
%Inh (GSK3A): 0%
%Inh (GSK3B; [1]): 0%
%Inh (HASPIN): 50%
%Inh (HCK): 26%
%Inh (HIPK1): 43%

Fc1ccc(Nc2nccc(-c3c(-c4ccc(Cl)cc4)nn4ncccc34)n2)cc1F [GW829058]
%Inh (GRK1): 22%
%Inh (GRK2): 11%
%Inh (GRK3): 18%
%Inh (GRK4): 21%
%Inh (GRK7): 35%
%Inh (GSK3A): 0%
%Inh (GSK3B; [1]): 31%
%Inh (HASPIN): 37%
%Inh (HCK): 15%
%Inh (HIPK1): 33%

CN1c2ccc(-c3ccc(C(=O)NCCO)cc3)cc2-c2[nH]ncc2S1(=O)=O
%Inh (GRK1): 4%
%Inh (GRK2): 0%
%Inh (GRK3): 0%
%Inh (GRK4): 1%
%Inh (GRK7): 22%
%Inh (GSK3A): 8%
%Inh (GSK3B; [1]): 32%
%Inh (HASPIN): 21%
%Inh (HCK): 16%
%Inh (HIPK1): 67%

COc1ccc(NC(=O)Nc2ccc(C)c(-c3ccc(C(=O)Nc4ccncc4)cc3)c2)cc1 [GSK1398475]
%Inh (GRK1): 0%
%Inh (GRK2): 0%
%Inh (GRK3): 11%
%Inh (GRK4): 0%
%Inh (GRK7): 0%
%Inh (GSK3A): 15%
%Inh (GSK3B; [1]): 7%
%Inh (HASPIN): 0%
%Inh (HCK): 0%
%Inh (HIPK1): 0%

CC(C)N1CCC(n2cnc(-c3ccc(F)cc3)c2-c2ccnc(N)n2)CC1 [SB-223132]
%Inh (GRK1): 0%
%Inh (GRK2): 0%
%Inh (GRK3): 0%
%Inh (GRK4): 4%
%Inh (GRK7): 0%
%Inh (GSK3A): 17%
%Inh (GSK3B; [1]): 0%
%Inh (HASPIN): 12%
%Inh (HCK): 0%
%Inh (HIPK1): 30%

Cc1ccc(C)c(NC(=O)NCCNc2ccnc(Nc3ccc(F)cc3)n2)c1 [GSK1379878]
%Inh (GRK1): 0%
%Inh (GRK2): 0%
%Inh (GRK3): 17%
%Inh (GRK4): 0%
%Inh (GRK7): 0%
%Inh (GSK3A): 3%
%Inh (GSK3B; [1]): 0%
%Inh (HASPIN): 4%
%Inh (HCK): 0%
%Inh (HIPK1): 0%
